Experimental data published in the supplement of paper PMC6522484.
± gives the standard deviation of the averaged measurements.

Tests used:
DLD1 [1] = assay: cell viability (CellTiter-Glo) relative to plate median (fraction of plate median); higher = more viable cells; conditions: 5 µM; treatment time 24 h; reporter: 7TFP
How it was run: (§1)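 Each entry is a luminescence signal normalised to the plate median, averaged over independent replicates. The replicate count was two, and the cells were colorectal cancer lines with stable lentiviral TCF/Wnt firefly luciferase reporters exposed to library compounds at a final 5 µM for 24 h. Firefly luciferase and CellTiterGlo were measured on parallel plates.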

HCT116 = assay: as above; conditions: 5 µM; treatment time 24 h; reporter: TCF4/Wnt
How it was run: as §1

SW480 [2] = assay: as above; conditions: 5 µM; treatment time 24 h; reporter: 7TFP
How it was run: as §1

DLD1 [3] = assay: TCF/Wnt firefly luciferase reporter signal relative to plate median (fraction of plate median); higher = higher Wnt reporter signal; conditions: 5 µM; treatment time 24 h; reporter: 7TFP
How it was run: as §1

SW480 [4] = assay: as above; conditions: 5 µM; treatment time 24 h; reporter: 7TFP
How it was run: as §1

Compound	cell viability (DLD1 [1])	cell viability (HCT116)	cell viability (SW480 [2])	TCF/Wnt firefly luciferase reporter signal (DLD1 [3])	TCF/Wnt firefly luciferase reporter signal (SW480 [4])
C[C@]12CC[C@H]3C(=CCc4cc(O)ccc43)[C@@H]1CCC2=O	0.902 ± 0.086	0.869 ± 0.16	1.01 ± 0.031	1.07 ± 0.25	0.98 ± 0.057
N[C@@H]1CONC1=O	1.04 ± 0.11	1.05 ± 0.035	1.04 ± 0.061	1.05 ± 0.028	0.969 ± 0.21
C[C@]12CCC(=O)C=C1CC[C@@H]1[C@@H]2[C@@H](O)C[C@@]2(C)[C@H]1CC[C@]2(O)C(=O)CO	1.06 ± 0.071	1.05 ± 0.057	1.04 ± 0.028	0.951 ± 0.11	0.935 ± 0.04
CS(=O)(=O)OCCCCOS(C)(=O)=O	1.12 ± 0.2	1.06 ± 0.028	1.06 ± 0.05	0.9365 ± 0.005	0.984 ± 0.037
NS(=O)(=O)c1cc2c(cc1Cl)N=CNS2(=O)=O	0.965 ± 0.093	0.973 ± 0.081	0.891 ± 0.018	0.828 ± 0.18	0.984 ± 0.011
CCN(CC)CCOC(=O)C1(C2CCCCC2)CCCCC1	0.98 ± 0.0014	1.02 ± 0.14	1.045 ± 0.0071	0.9375 ± 0.0078	1.045 ± 0.0071
CN(C)CCCN1c2ccccc2CCc2ccc(Cl)cc21	1.04	0.984 ± 0.051	1.06 ± 0.021	1.06 ± 0.1	1.01 ± 0.055
CN1C(C(=O)Nc2ccccn2)=C(O)c2sccc2S1(=O)=O	0.932 ± 0.03	0.893 ± 0.011	0.9585 ± 0.00071	0.978 ± 0.073	1.09 ± 0.014
N[C@@H](CSCSC[C@H](N)C(=O)O)C(=O)O	0.966 ± 0.013	0.915 ± 0.022	0.9935 ± 0.0092	1.05 ± 0.014	0.934 ± 0.048
CC1=CC(=O)C(C(C)C)=CC1=O	1.04 ± 0.057	1.03 ± 0.054	1.05 ± 0.014	1.09 ± 0.11	1.1 ± 0.064
CCS(=O)(=O)CCn1c([N+](=O)[O-])cnc1C	0.965 ± 0.019	0.975 ± 0.014	1.01 ± 0.032	0.869 ± 0.0028	0.862 ± 0.059
O=C(O)C(S)C(S)C(=O)O (stereo not given)	1.04 ± 0.05	1.03 ± 0.099	1.01 ± 0.096	0.904 ± 0.1	1.004 ± 0.0078
CC1Cc2ccccc2N1NC(=O)c1ccc(Cl)c(S(N)(=O)=O)c1 (stereo not given)	1.01 ± 0.069	1.1 ± 0.028	1 ± 0.013	0.967 ± 0.13	1.055 ± 0.0071
O=C(Cc1ccccc1)NO	1.03 ± 0.028	0.878 ± 0.13	1 ± 0.027	0.789 ± 0.064	0.869 ± 0.014
O=C(Oc1cc(OC(=O)c2ccccc2)c2c(c1)O[C@H](c1ccc(OC(=O)c3ccccc3)c(OC(=O)c3ccccc3)c1)[C@@H](OC(=O)c1ccccc1)C2)c1ccccc1	1.04 ± 0.059	1.065 ± 0.0071	1.06 ± 0.071	0.978 ± 0.046	0.972 ± 0.016
CCc1cc(C(N)=S)ccn1	0.964 ± 0.035	1.02 ± 0.028	0.987 ± 0.0071	1.07 ± 0.078	1.09 ± 0.028
COc1cc(OC)c2c(=O)c(O)c(-c3ccc(OC)c(OC)c3)oc2c1	0.981 ± 0.055	1 ± 0.024	1.01 ± 0.021	0.899 ± 0.1	0.887 ± 0.17
Clc1ccccc1C(c1ccccc1)(c1ccccc1)n1ccnc1	1.05 ± 0.089	1 ± 0.11	0.956 ± 0.0042	0.938 ± 0.086	1.08 ± 0.014
CC(=O)[C@@]1(O)CC[C@H]2[C@@H]3C[C@H](C)C4=CC(=O)C=C[C@]4(C)[C@@]3(F)[C@@H](O)C[C@@]21C	1.07 ± 0.085	1.03	0.957 ± 0.044	0.985 ± 0.079	0.99 ± 0.057
CC[C@]1(O)C[C@@H]2CN(CCc3c([nH]c4ccccc34)[C@@](C(=O)OC)(c3cc4c(cc3OC)N(C)[C@H]3[C@@](O)(C(=O)OC)[C@H](OC(C)=O)[C@]5(CC)C=CCN6CC[C@]43[C@@H]65)C2)C1	0.879 ± 0.16	0.477 ± 0.019	1.1 ± 0.035	0.803 ± 0.15	0.867 ± 0.2
CO[C@@]1(NC(=O)CSCC#N)C(=O)N2C(C(=O)O)=C(CSc3nnnn3C)CS[C@@H]21	0.998 ± 0.031	1.11 ± 0.057	0.9035 ± 0.0021	0.928 ± 0.023	1.02
Nc1nc(/C(=C/CC(=O)O)C(=O)N[C@@H]2C(=O)N3C(C(=O)O)=CCS[C@H]23)cs1	0.988 ± 0.06	1.03 ± 0.021	0.985 ± 0.0042	1.13 ± 0.22	1.01 ± 0.052
C[C@@H]1CCC[C@H](C)N1NC(=O)c1ccc(Cl)c(S(N)(=O)=O)c1	1.04 ± 0.068	0.9815 ± 0.00071	0.96 ± 0.0071	0.993 ± 0.0099	0.984 ± 0.052
COc1cc(C(=O)NCCCCCC(=O)O)cc(OC)c1OC	0.981 ± 0.015	0.921 ± 0.044	1.01 ± 0.014	0.865 ± 0.023	0.902 ± 0.046
CC(=O)OCC(=O)[C@@]1(O)CC[C@H]2[C@@H]3CC[C@@H]4C[C@H](O)CC[C@]4(C)[C@H]3C(=O)C[C@@]21C	0.905 ± 0.11	1 ± 0.071	0.939 ± 0.011	0.968 ± 0.036	0.885 ± 0.019
C[N+](C)(C)CCO.[Cl-]	0.975 ± 0.0071	1.01 ± 0.068	0.929 ± 0.045	1.03 ± 0.021	1.1 ± 0.042
CC(C)c1c(O)ccc2c1CC[C@H]1[C@@](C)(CO)CCC[C@]21C	1.07 ± 0.057	1.03 ± 0.15	1.1 ± 0.085	1.06 ± 0.19	1.04 ± 0.021
COc1ccc(C(=O)c2ccccc2)c(O)c1	1.04 ± 0.042	1.185 ± 0.0071	1.01 ± 0.016	0.8625 ± 0.0064	1.05 ± 0.028
